Among the test systems are SK-MEL-2 melanoma; EKVX NSCLC; SN12C renal; UO-31 renal; TK-10 renal; ACHN renal; CAKI-1 renal; A498 renal; CCRF-CEM leukemia; MOLT-4 leukemia.
What all share (test): NCI-60 one-dose screen, 48 h (100 = growth as untreated, 0 = no growth, -100 = all killed)
Holding throughout (conditions): 10 µM unless noted

Compounds without any hit were thinned out: in the full panel of roughly 83,000, 20% have a hit.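 The endpoint reported here, percent growth, reads 100 for growth as untreated, 0 for no net growth and -100 for all cells dead.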 A number with no mark means an inactive call. Active and inactive are the calls of the source. Rule for the calls: active = growth percent below 10; inactive = the rest.

The values that follow come from PubChem BioAssay (NCI).

As to `CS(=O)(=O)Nc1cc(-c2ccc3ncnc(Nc4ccc(OCc5cccnc5)c(Cl)c4)c3c2)cnc1Cl`, the growth in the test with SK-MEL-2 melanoma is -76.7% (active); in the test on EKVX NSCLC it was -24.4% (active); in the test with SN12C renal, 8.19% (active); in the test on UO-31 renal it was 23.2%; in the test with TK-10 renal it was -27% (active); in the test on ACHN renal, 32%. Moreover, the growth with CAKI-1 renal is 1.71% (active); in the test with A498 renal it was -25.6% (active); in the test with CCRF-CEM leukemia, 11%; in the test on MOLT-4 leukemia, -50.6% (active).

`COc1ccc(-c2cc(C(=O)OCc3ccc(Br)cc3)nn2-c2ccc(S(C)(=O)=O)cc2)cc1OC`: the growth in the test with SK-MEL-2 melanoma was 95%; with EKVX NSCLC it was 76.1%; in the test with SN12C renal it was 78.3%; with UO-31 renal, 42.4%; in the test with TK-10 renal, 75.5%; in the test on ACHN renal, 85.1%. Also, the growth in the test with CAKI-1 renal is 83.5%; in the test with A498 renal, 70.3%; with CCRF-CEM leukemia it was 84.2%; in the test on MOLT-4 leukemia it was 64.5%.

Regarding `COc1cc(/C=C/C(=O)c2ccc(S(=O)(=O)NCCNc3nc(N(C)C)nc(N4CCOCC4)n3)cc2)cc(OC)c1OC`, the growth was 81.4% in the test on SK-MEL-2 melanoma; 36.3% in the test with EKVX NSCLC; -22% (active) in the test on SN12C renal; 12.8% in the test with UO-31 renal; 13.5% in the test on TK-10 renal; -100% (active) in the test on ACHN renal. Further, the growth is 39.4% in the test with CAKI-1 renal, 51.9% in the test with A498 renal, -27.9% (active) in the test with CCRF-CEM leukemia and -40.2% (active) with MOLT-4 leukemia.

For the molecule `COc1cc(CNC(=O)C[C@H](C)CCC=C(C)C)ccc1OCc1cn(-c2ccc(Cl)c(Cl)c2)nn1`, the growth in the test with SK-MEL-2 melanoma was 93.7%; in the test with EKVX NSCLC it was 77.2%; with SN12C renal, 38.2%; in the test with UO-31 renal, 60.8%; with TK-10 renal, 90.7%; with ACHN renal it was 71.5%. Also, the growth with CAKI-1 renal is 64%; in the test with A498 renal it was 79.9%; with CCRF-CEM leukemia it was 84.5%; with MOLT-4 leukemia it was 68.7%.

Regarding `c1n[nH]cc1-c1nc2ccc3cn[nH]c3c2c2c1CCCC2`, the growth in the test with SK-MEL-2 melanoma was 104%; with EKVX NSCLC, 69.1%; in the test with SN12C renal, 74.3%; in the test on UO-31 renal, 61.1%; in the test on TK-10 renal, 104%; in the test with ACHN renal, 73.5%. Further, the growth in the test on CAKI-1 renal was 39.2%; with A498 renal, 93.8%; with CCRF-CEM leukemia, 104%; in the test with MOLT-4 leukemia, 92.7%.

With `COc1cncc(-c2ccc3ncnc(N4CCc5ccc(Cl)cc54)c3c2)c1`, the growth in the test with SK-MEL-2 melanoma was 30.6%; in the test on EKVX NSCLC, -29.3% (active); in the test with SN12C renal it was 20.3%; with UO-31 renal it was 1.93% (active); in the test with TK-10 renal, 8.96% (active); in the test on ACHN renal, 10.5%. The growth is 8.52% (active) with CAKI-1 renal, 33.2% in the test with A498 renal, -1.98% (active) with CCRF-CEM leukemia and 4.34% (active) in the test on MOLT-4 leukemia.

Consider `O=C(Cn1c(/C=C/c2ccc([N+](=O)[O-])cc2)nc2ccccc2c1=O)Nc1ccccc1`, for which the growth in the test on SK-MEL-2 melanoma is 74.7%; with EKVX NSCLC, 79.9%; with SN12C renal, 61.6%; in the test on UO-31 renal, 90.4%; in the test with TK-10 renal, 95.3%; with ACHN renal, 47.8%. In addition, the growth is 57.3% in the test on CAKI-1 renal, 143% in the test on A498 renal, 101% in the test on CCRF-CEM leukemia and 107% in the test on MOLT-4 leukemia.

For `CCOc1ccccc1[C@H]1C(C(=O)c2ccc(Cl)cc2)C2(N[C@@H]1c1ccccc1)C(=O)Nc1ccc(Cl)cc12` (stereo not given in full), the growth was -11.2% (active) with SK-MEL-2 melanoma; 21.5% with EKVX NSCLC; -57.3% (active) in the test with SN12C renal; 16.7% in the test with UO-31 renal; 61.4% in the test on TK-10 renal; 22.4% in the test on ACHN renal. The growth with CAKI-1 renal is 18.5%; in the test on A498 renal it was 80.9%; with CCRF-CEM leukemia, 26.2%; in the test with MOLT-4 leukemia it was -23.4% (active).

As for `COc1ccc(-c2cc(C(=O)N=Nc3c(O)[nH]c4ccc(Cl)cc34)c3ccccc3n2)cc1OC`, the growth is 102% in the test on SK-MEL-2 melanoma; 90.1% in the test with EKVX NSCLC; 96.4% in the test with SN12C renal; 81.8% in the test on UO-31 renal; 116% with TK-10 renal; 105% in the test on ACHN renal. Further, the growth in the test on CAKI-1 renal was 95.2%; in the test with A498 renal it was 167%; in the test on CCRF-CEM leukemia, 112%; in the test on MOLT-4 leukemia, 118%.

As to `CCOc1ccccc1[C@H]1C(C(=O)c2ccc(Cl)cc2)C2(N[C@@H]1c1ccccc1)C(=O)Nc1ccccc12` (stereo not given in full), the growth with SK-MEL-2 melanoma was -46.5% (active); in the test on EKVX NSCLC, 9% (active); in the test on SN12C renal, -77.8% (active); in the test with UO-31 renal, 8.77% (active); in the test on TK-10 renal it was 36%; with ACHN renal it was 2.68% (active). Also, the growth with CAKI-1 renal is 8.88% (active); in the test with A498 renal, -2.33% (active); with CCRF-CEM leukemia, 12.1%; with MOLT-4 leukemia, -26.4% (active).

In the case of `COc1ccc2c(c1)c(-c1cc(N)n3nc(-c4c[nH]c5ccccc45)cc3n1)cn2C`, the growth in the test with SK-MEL-2 melanoma was -65.4% (active); in the test with EKVX NSCLC it was -79.6% (active); in the test with SN12C renal, -81% (active); with UO-31 renal, -71.1% (active); in the test with TK-10 renal, -92.5% (active); with ACHN renal, -79.6% (active). The growth is -70.2% (active) in the test on CAKI-1 renal, -57.8% (active) with A498 renal, -25.1% (active) in the test on CCRF-CEM leukemia and -1.51% (active) with MOLT-4 leukemia.

In the case of `Nc1cc2ccccc2c(=O)n1NC(=O)c1ccccc1`, the growth with SK-MEL-2 melanoma is 105%; with EKVX NSCLC it was 87.6%; in the test with SN12C renal, 100%; in the test with UO-31 renal it was 58.3%; in the test with TK-10 renal, 127%; in the test on ACHN renal, 93.4%. Moreover, the growth in the test with CAKI-1 renal is 83.8%; in the test on A498 renal, 145%; in the test with CCRF-CEM leukemia, 98.9%; with MOLT-4 leukemia, 93.9%.

For `Clc1ccc(-c2nc3ccc(-c4nnc(SCc5ccccc5)o4)cc3[nH]2)cc1`, the growth in the test with SK-MEL-2 melanoma is 75.3%; in the test with EKVX NSCLC, -24.4% (active); in the test with SN12C renal, -57.9% (active); in the test on UO-31 renal, 49.3%; with TK-10 renal, 90.6%; in the test with ACHN renal, 45%. Further, the growth in the test with CAKI-1 renal is 37.5%; with A498 renal, 112%; in the test with CCRF-CEM leukemia it was 34.1%; with MOLT-4 leukemia it was 27.7%.
